In the library only some 1.8% were active in any assay of this set; here they are far more common.
KCNH2 WT inh – KCNH2 (human, wildtype) channel inhibition. Q12809. U2OS, BacMam KCNH2, thallium flux FluxOr; active compounds read low. activity change, % at 1.84 µM. hit rate 0.37% among 340,000;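 active = maximum activity change below -70%; inconclusive = maximum activity change between -70% and -50%; inactive = maximum activity change above -50%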; note: % is set by controls: 0 for no effect and ±100 for the full control effect
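U2OS cells were transduced with wild-type KCNH2 virus (2.03 x 10^8 / mL) for 4 h at room temperature, then cultured overnight at 37 C. Thallium flux was read with FluxOr dye. Rate constants were normalized to DMSO controls.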
A-T KAP1 phos – potential ataxia-telangiectasia treatment; hit rate 0.19% among 320,000; F2112 A-T fibroblasts, KAP-1 phosphorylation AlphaLISA; neocarzinostatin DNA damage 30 min before lysis; Potency, µM (series often up to 57.5 µM), for inactives: at the highest dose activation, hits mostly activators; note: potency is the fitted concentration of half-maximal effect; % of control where 0% means no effect; nearly all actives have a fitted effect of over 45% in size
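hTERT-immortalized A-T patient fibroblasts (F2112), 500 cells/well in OPTI-MEM, 1% FBS, got compounds for 60 min, then NCS for 30 min at 37C. Lysates were then assayed for phospho-KAP-1 by AlphaLISA (anti-pKAP1 donor, anti-KAP1 acceptor beads), 6 hr at 25C.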
ALOX12 inh – ALOX12 (human) lipoxygenase inhibition | P18054 | purified 12hLO, xylenol orange hydroperoxide absorbance | Potency, µM (doses to about 108 µM), for inactives: at the highest dose activity change, negative = inhibition, actives largely listed as inhibitors | hit rate 1.1% among 580,000; note: potency is the fitted concentration of half-maximal effect; % is set by controls: 0 for no effect and ±100 for the full control effect
Target sequence (P18054 whole entry, looked up): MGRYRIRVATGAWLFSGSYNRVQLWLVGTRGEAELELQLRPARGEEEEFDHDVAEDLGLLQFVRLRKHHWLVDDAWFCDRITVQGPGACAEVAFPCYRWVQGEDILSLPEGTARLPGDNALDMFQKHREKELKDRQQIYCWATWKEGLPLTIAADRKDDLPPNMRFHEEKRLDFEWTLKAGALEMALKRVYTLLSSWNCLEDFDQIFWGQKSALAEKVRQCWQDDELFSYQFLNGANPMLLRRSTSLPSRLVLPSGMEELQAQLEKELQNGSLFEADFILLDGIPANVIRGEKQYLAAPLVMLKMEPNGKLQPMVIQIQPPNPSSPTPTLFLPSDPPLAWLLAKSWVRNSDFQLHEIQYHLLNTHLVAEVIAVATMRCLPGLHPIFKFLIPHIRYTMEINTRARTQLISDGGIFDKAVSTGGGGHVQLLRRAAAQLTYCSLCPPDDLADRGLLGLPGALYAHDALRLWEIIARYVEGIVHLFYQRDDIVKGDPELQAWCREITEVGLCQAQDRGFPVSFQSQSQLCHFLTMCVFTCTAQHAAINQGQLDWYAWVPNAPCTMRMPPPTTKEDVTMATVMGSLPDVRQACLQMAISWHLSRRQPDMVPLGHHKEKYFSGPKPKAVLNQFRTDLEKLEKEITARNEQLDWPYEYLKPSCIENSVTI
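Hydroperoxide product was detected by ferrous iron/xylenol orange as the 573 to 405 nm absorbance ratio. Arachidonic acid at 40 uM (final) was turned over for 30 min at room temperature by 150 nM human 12hLO, pH 7.0 Hepes buffer, after 15 min compound preincubation.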
KCNH2 3.1 inh – blocks the human KCNH2 3.1 channel isoform; hit rate 0.95% among 340,000; AID 720553; activity change, % (tested at about 1.8 µM); U2OS KCNH2 3.1, thallium flux FluxOr; active compounds read low;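 active = maximum activity change below -70%; inconclusive = maximum activity change from -70% to -50%; inactive = maximum activity change above -50%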;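 note: thallium influx rate constant from kinetic fluorescence after stimulation buffer; % is set by controls: 0 for no effect and ±100 for the full control effect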
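Kinetic fluorescence (2 min after stimulation buffer) measures Tl+ influx through KCNH2 3.1 expressed by viral transduction in U2OS cells; the rate constant is normalized against DMSO controls serving as positive and negative references.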
* marks the source's active call; other numbers are inactive results; ? = inconclusive; nt = no result given; [ ] = dose if it differs, or a comment. Unless noted, calls come from the whole dose curve; as a rule, active = well fitted curve in the direction sought with a large enough effect; inconclusive = small, poorly fitted or top-dose-only effect, or another doubt; inactive = no such curve, though single readings can be large; an effect the other way counts as inactive or inconclusive.

SMILES	KCNH2 WT inh	A-T KAP1 phos	ALOX12 inh	KCNH2 3.1 inh
CC1CCN(S(=O)(=O)NCc2ccnc(OCc3ccccc3)c2)CC1	nt	nt	-4%	nt
CCN(CC(=O)NC1CC1)S(=O)(=O)c1ccccc1	-4	10%	-2%	2
CSc1ccccc1C(=O)Nc1ncn[nH]1	-11	3%	11µM*	4
COc1ccc(-c2cnc3c(NC=O)cc(-c4cc(OC)c(OC)c(OC)c4)cn23)cc1OC	nt	nt	-9%	nt
CC(C)=CCc1cc(-c2oc3cc(O)cc(O)c3c(=O)c2O)ccc1O	-1	nt	35µM*	3
COc1cccc(Nc2nc(-c3cccnc3)cs2)c1	-16	-2%	12%	-5
CCOC(=O)c1c(N)nn(C(C)=O)c1-c1ccccc1	-8	1%	-11%	-73*
O=S(=O)(NCc1ccccc1)c1ccc(Cl)cc1	-4	-2%	4%	-3
COc1cccc(COC(=O)c2nn(-c3ccccc3)nc2N)c1	-184*	13%	4%	nt
O=C(/C=C/c1ccco1)N(Cc1cccs1)Cc1cccs1	nt	nt	8.9µM*	nt
COc1cc2c(cc1OC)CN(C(=O)/C=C/c1ccc([N+](=O)[O-])cc1)CC2	19	4%	14µM*	-16
O=C(O)CCC(=O)NN1C(=O)c2ccccc2NC1c1ccco1 (centres undefined)	-2	0.79µM*	3%	7
COc1ccc(N=N/C(=C\O)C(=O)c2cccs2)cc1	-5	-10%	35µM*	11
CN(C)c1ccc(NC(=O)c2ccc(C#N)cc2)cc1	nt	nt	-29%	nt
COc1ccc(/C=C2\Sc3ccc(C(=O)NC4CC4)cc3N(C)C2=O)cc1OC	0	2%	12%	-3
CN1CCCC2(Cc3ccccc3CN(C(=O)Cc3cccc(Cl)c3)C2)C1 (centres undefined)	nt	nt	-4%[6.33 µM]	nt
CC(C(=O)N(C)Cc1ccccc1)N1CCN(C/C=C/c2ccccc2)CC1 (centres undefined)	15	6%	-29%	-96*
COc1ccc(N2CCN(CCCNC(=O)CCC(=O)N3CCOc4ccc(Cl)cc43)CC2)cc1	36	0%	-19%	-80*
CCC(c1nc2ccccc2[nH]1)n1c(=O)c(-c2ccco2)nc2ccccc21 (centres undefined)	nt	nt	25µM*	nt
CC(C)(C)c1ccc(COC(=O)c2cc(=O)c3ccccc3o2)cc1	nt	nt	-9%	nt
CC(=O)Nc1ccc(CN2CCCC23Cc2ccccc2CN(C(=O)CCC(=O)O)C3)cc1 (centres undefined)	nt	nt	14%[6.33 µM]	nt
CCn1c2ccccc2c2cc(CN3CCN(Cc4ccccc4F)CC3)ccc21	nt	nt	28µM*	nt
CC(=O)Nc1ccc(S(=O)(=O)N2CCN(C(=O)C3COc4ccccc4O3)CC2)cc1 (centres undefined)	1	-22%	0%	1
COCC(=O)N1CCN(Cc2nc(C)no2)CC1	nt	nt	-5%	nt
COC(=O)c1cc(S(=O)(=O)N(C)C2CCCCC2)c[nH]1	13	1%	-4%	-120*
SMILES	KCNH2 WT inh	A-T KAP1 phos	ALOX12 inh	KCNH2 3.1 inh
CC(C)c1ccc(CN(C(=O)c2nn(C)c(=O)c3ccccc23)C2CC2)cc1	nt	nt	0%	nt
O=C1Nc2cc(C(=O)NCCCN3CCCC3)ccc2S/C1=C/c1ccccc1F	12	-1%	7%	-33
O=C(/C=C/c1cccnc1)c1cccc(O)c1	7	6%	8.9µM*	8
S=C1SCN(Cc2ccccc2)CN1Cc1ccco1	-13	nt	35µM*	3
COC(=O)c1c(NC(=O)Cn2nc(C(F)F)cc2C(F)F)sc(C)c1C	-11	-6%	?	-75*
O=C1CCN(C(=O)C2CCN(C(=O)c3ccco3)CC2)CCCCCCN1	nt	nt	-2%	nt
Cc1ccc(N2C(=O)N(Cc3ccc4c(c3)OCO4)c3ccccc3S2(=O)=O)cc1	nt	nt	-10%	nt
O=C(Nc1ccccc1C(F)(F)F)c1ccsc1	-3	-1%	0%	7
O=C(NC(=S)Nc1ccccc1Br)C1CC1	-9	nt	-22%	-4
CCc1ccccc1N1CSC2=C(C#N)C(c3ccccc3F)CC(=O)N2C1 (centres undefined)	-9	35%	3.2µM*	-6
CCC(=O)N1CCCN(CCOC)c2ccccc21	nt	nt	33%	nt
O=C(Nc1ccccc1Oc1cccnc1)C1CCCN(C/C=C/c2ccc(F)cc2)C1 (centres undefined)	-98*	2%	0%	-93*

Source: PubChem (National Center for Advancing Translational Sciences (NCATS))
